In all, about 300,000 compounds went through this assay and about 2,500 (0.83%) were called active. Many of the other results were omitted from the sample, so actives are more common in it than they were. Values without a mark were called inactive.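 How the source made its calls: active means inhibition above the mean of all tested compounds plus 3 SD, set per screening campaign (cut at about 24% in these data); inactive means the rest.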
What follows are compounds tested on tRNA 2'-phosphotransferase TPT1 (Candida albicans SC5314) (assay: Candida albicans TPT1 enzyme inhibitors, primary screen, biochemical, fluorescence polarization (AID 1962;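 further: plate controls were DMSO alone for no effect and ferristatin control at 100 nM for full effect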)). Settings: recombinant caTPT1, FP RNA substrate dephosphorylation; at 5 µM; stronger effect = higher value.

Structure (SMILES) | inhibition
O=S1(=O)CCO[C@H]2Cc3ccccc3[C@H]2N1Cc1ccccc1 | 3.47%
O=C(NCCCCCCNC(=O)NCc1ccco1)NCc1ccco1 | -3.7%
CN(C)S(=O)(=O)c1cccc(-c2nn(-c3ccccc3)cc2/C=C2\SC(=S)N(CC(=O)O)C2=O)c1 | -1.23%
CCOC(=O)c1c(NC(=S)Nc2ccccc2)sc2c1CCN(C)C2 | 53.5% (active)
CCN(CC)c1ccc2cc(C(N)=O)/c(=N\NC(=O)c3ccncc3)oc2c1 | 133% (active)
O=C(Nc1ccc(S(=O)(=O)Nc2nccs2)cc1)c1cc(=O)[nH]c2ccccc12 | 11.7%
COc1ccc(OC)c2[nH]c(=O)c(CCNC(=O)C(C)(C)C)cc12 | 1.81%
CCOC(=O)C1=C(C)Nc2sc(C(=O)c3ccc(Br)cc3)c(N)c2C1c1ccc(C(=O)OC)cc1 (stereo not given) | 54.7% (active)
Cc1sc2nc(CSCC(=O)Nc3c(Cl)cccc3Cl)[nH]c(=O)c2c1C | 17.1%
COc1ccc(CNC(=O)CCN2C(=O)c3ccccc3C2=O)cc1 | -3.69%
O=C(Nc1cccc(F)c1)c1cc(-c2ccco2)nc2ccccc12 | 14.1%
NS(=O)(=O)c1ccc(CNC(=O)c2cnccn2)cc1 | -3.97%
Oc1ccc(N=Cc2c(O)ccc3ccccc23)cc1 | 78.9% (active)
O=S(=O)(O)Oc1c[nH]c2ccccc12 | 25.4% (active)
CCC(c1nnnn1Cc1ccco1)N(CCc1ccccc1)Cc1cc2ccc(OC)cc2[nH]c1=O (stereo not given) | -2.34%
CN(C)c1ccc(/C=C2\NC(=S)N(Cc3ccccc3)C2=O)cc1 | 196% (active)
CCN(CC)C(=O)C(=O)Nc1cccc(Br)c1 | -2.63%
Cc1ccc(Nc2nc(C)cc(C)c2C(N)=O)cc1 | -2.11%
O=C(NCc1ccccc1)C(=O)NCC1OCCN1S(=O)(=O)c1ccc(Br)cc1 (stereo not given) | -2.5%
CC(N=Cc1nc(-c2ccccc2)oc1O)c1ccccc1 (stereo not given) | 2.4%
CCOc1nnc(C)c2c(C)n(-c3cccc(Cl)c3)nc12 | 24.6% (active)
CN=C(c1ccccc1)c1c(C)cccc1C | -0.46%
COc1ccc(NS(=O)(=O)c2ccc(C)c(C(=O)N(C)Cc3ccc(OC)cc3OC)c2)cc1 | -1.13%

Structure (SMILES) | inhibition
COc1ccc(C(=O)N/N=c2\oc3ccccc3cc2C(N)=O)cc1 | 4.71%
Cc1cccc[n+]1CC(=O)c1ccccc1 | -3.95%
Cc1nc2ccccc2nc1N/N=C/c1ccc(O)cc1O | 1.81%
CCOc1cc(/C=C2/C(=N)N3OC(C)=CC3=NC2=O)ccc1OC | 6.06%
COC(=O)c1cc(S(=O)(=O)NCC2CCN(Cc3ccc(Cl)cc3)CC2)cn1C | -1.04%
S=C(NC1CCCCC1)NN1CCOCC1 | -1.16%
O=C(O)c1ccc(/C=C2\SC(=S)N(NC(=O)c3ccc(Br)cc3)C2=O)cc1 | 5.29%
CCCCN(CC)C(=O)C1CCCN(S(=O)(=O)c2cccc3nsnc23)C1 (stereo not given) | -2.13%
O=C(NCCCN1CCOCC1)c1cnn2c(-c3ccccc3)cc(-c3ccccc3)nc12 | -0.23%
CS(=O)(=O)C1=NN2C(=N)/C(=C\c3ccc(OCCOc4ccccc4)cc3)C(=O)N=C2S1 | 2.39%
COc1ccc(C2=NN(C(=O)c3ccccc3C(=O)O)C(c3ccccc3O)C2)cc1 (stereo not given) | 35.3% (active)
CCOc1ccc(N=Cc2c(O)n(-c3cccc(C)n3)c(=O)c3ccccc23)cc1 | 1.89%
CCOc1ccc(Oc2nc(C)cc(OC)n2)nn1 | -1.74%
CC1=C(C(=O)OC2CCCCC2)C(c2ccccc2F)NC(=O)N1 (stereo not given) | 1.28%
CCn1c(CC(=O)Nc2ccc(C)cc2)nnc1SCC(=O)Nc1nc(C)cs1 | 2.53%
C/C(=C/C(=O)N1CCN(C)CC1)C(=O)O | 3.89%
CCCOc1ccc(Cc2c(O)nc(SC)[nH]c2=O)cc1C | 1.03%
CCCC1C(=O)N2C(N(C)C)=Nc3ccc(C)cc3N2C1=O (stereo not given) | 2.58%
Cc1ccc2nc(-c3ccncc3)cc(C(=O)Nc3ccncc3)c2c1 | -2.29%
N#C/C(=C/c1ccc(N2CCCCC2)o1)C(=O)NCCc1c[nH]c2ccccc12 | 178% (active)
CC1CCN(C(=O)c2ccc3c(c2)NC(=O)CN3)CC1 | 147% (active)
O=C(NC1CCCCC1)C1CCCN(S(=O)(=O)c2ccc(Br)s2)C1 (stereo not given) | -22.4%
CCOc1cc(-c2noc(CCCC(=O)NC3CCCCC3)n2)ccc1OC | 3.27%

Structure (SMILES) | inhibition
Nc1c(C(=O)c2cccs2)sc2nsc(SCCN3CCCCC3)c12 | 68.2% (active)
O=C1NN(c2ccccc2)C(=O)/C1=C/c1ccc(-c2cccc(C(=O)O)c2)o1 | -6.86%
Oc1ccc(N=Cc2sc3ccccc3c2Cl)cc1 | -0.62%
Cc1ccc(-n2c(SCC(=O)NCCC3=CCCCC3)nc3n[nH]c(C)c3c2=N)cc1Cl | 0.45%
Cc1cs/c(=N\N=C\c2ccc(O)cc2)n1Cc1ccco1 | 2.86%
CCOC(=O)/C=c1\s/c(=C\c2ccc(C#N)cc2)c(=O)n1CC(=O)Nc1cccc(C)c1C | 1.41%
CC(C)(C)C1C/C(=C/c2ccco2)C(=O)/C(=C/c2ccco2)C1 (stereo not given) | 71.8% (active)
N#C/C(=C(/O)COc1cccc2ccccc12)c1nc2ccccc2[nH]1 | 14.7%
CN1CCN(Cc2c(O)ccc3c2oc(=O)c2ccccc23)CC1 | -1.97%
O=C(NNC(=S)NC1CC2CCC1C2)c1ccc(Cl)cc1 (stereo not given) | -4.71%
COc1cccc(OC)c1C(=O)Nc1ccc2c(c1)n(C)c(=O)n2C | -1.47%
COc1ccc(C(=O)NC2CC2)cc1OC1CCN(Cc2ccc(SC)cc2)CC1 | -0.85%
O=C(Nc1ccc([N+](=O)[O-])cc1)OCCc1ccccn1 | 0.72%
CCCc1nc2c(C)cc(-c3nc4ccccc4n3C)cc2n1Cc1ccc(-c2ccccc2C(=O)O)cc1 | 1.15%
CC(=O)N1N=C(c2ccncc2)OC1(Cc1ccccc1)Cc1ccccc1 | -0.93%
O=C(c1cc(-c2ccc(Cl)cc2)on1)N1CCN(c2ccccc2)CC1 | -0.95%
CCOCCn1[nH]c2ccccc2c1=O | -0.9%
CC(C(=O)Nc1ccc(F)c(F)c1F)N1CCCCCC1 (stereo not given) | -0.32%
CN(C)c1ccc(-n2cccc2/C=C2/SC(=Nc3ccc(F)cc3)NC2=O)cc1 | 0.75%
CCOC(=O)c1sc(=NC(=O)c2ccc(Br)cc2)n(C)c1C | -2.11%
Cc1nn2c(=O)cc(COC(=O)c3ccc(NC(=O)C(C)(C)C)cc3)nc2s1 | -2.53%
CC[N+](C)(CC)CCC[n+]1c(-c2ccccc2)c2cc(N)ccc2c2ccc(N)cc21 | -27.7%
O=C(N/N=C/c1sc(N2CCCCC2)nc1-c1cccs1)c1cccnc1 | 61.1% (active)

Structure (SMILES) | inhibition
COc1ccc(CN(C)C(=S)Nc2ccc(Cl)cc2Cl)cc1 | -3.43%
CCOc1ccc(NC(=O)c2ccc(NC(=O)C3CCCO3)cc2)cc1 (stereo not given) | 1.62%
O=C(N/N=C/c1cccnc1)c1cc2ccccc2cc1O | -1.97%
CCOc1ccc(/C=C/C(=O)N(CC)CC(=O)NCc2cccs2)cc1OC | -3.86%
Cc1c(Cl)c([N+](=O)[O-])nn1Cc1ccc(C(=O)N/N=C\c2cc(Cl)ccc2O)o1 | 1.45%
CN1CCCN(C(=O)C2CCCCC2)CC1 | 1.49%
CC(C)(C)c1ccc(/C=C2\Oc3c(ccc(O)c3CN3CCN(CCO)CC3)C2=O)cc1 | 33.2% (active)
CCSC(C)CC1C/C(=N/O)c2c(C)noc2C1 (stereo not given) | -7.78%
O=C(N/N=C/c1ccc([N+](=O)[O-])cc1)c1c[nH]c2ccccc12 | 1.12%
CCOC(=O)c1c(CC(C)C)csc1/N=C/C1=C(O)CCCC1=O | 98.3% (active)
COCCCn1c(-c2cccs2)nc2nc3ccccc3nc21 | -0.91%
NS(=O)(=O)c1ccc(-c2ccc(/C=C3\SC(=O)NC3=O)o2)cc1 | 0.01%
Cc1cc(/C=C2\SC(=O)N(C)C2=O)c(C)n1-c1cccc(C(=O)O)c1 | -0.06%
COc1cc(/C=C2\C(=N)N3N=C(CC(=O)N4CCOCC4)SC3=NC2=O)cc(OC)c1OC | 1.57%
CC1=C(C(=O)Nc2ccccc2)C(c2ccco2)C(C#N)=C(SCC(N)=O)N1 (stereo not given) | -4.83%
COCCCn1c(SCc2cccc(OC)c2)nc2cc(OC)c(OC)cc2c1=N | -1.89%
Cc1ccc(N=C2NC(=O)/C(=C/C=C/c3ccco3)S2)cc1C | 25.4% (active)
COc1cc(C(=O)N2CCN(C)CC2)cc(OC)c1OC | 1.91%
COc1cc(/C=N\Nc2ccc([N+](=O)[O-])cn2)ccc1OCC(=O)O | 1.83%
O=S(=O)(Nc1ccccc1)c1ccc(NS(=O)(=O)c2cccs2)cc1 | 3.09%
O=C(C[n+]1cc(Br)cc2ccccc21)c1ccc(F)cc1 | 25.1% (active)

Source: PubChem BioAssay AID1962 (The Scripps Research Institute Molecular Screening Center, 2009)
